Source: publication PMC7862700, “An all-to-all approach to the identification of sequence-specific readers for epigenetic DNA modifications on cytosine”

Key:
Assay in all cases: DAPPL (digital affinity profiling via proximity ligation, sequencing); 10 mM Tris-HCl pH 7.5, 50 mM NaCl, 1 mM DTT, 4% glycerol, room temperature, 30 min; GST-TFs on glutathione beads, 16-mer random dsDNA library, 0.1% formaldehyde crosslink after washing; high values mean tight binding
FEV = molecular target: T1, FEV (Homo sapiens, UniProt Q99581 1-238); conditions: protein: recombinant; tags: N-terminal GST; dsDNA, one strand shown
T1 sequence: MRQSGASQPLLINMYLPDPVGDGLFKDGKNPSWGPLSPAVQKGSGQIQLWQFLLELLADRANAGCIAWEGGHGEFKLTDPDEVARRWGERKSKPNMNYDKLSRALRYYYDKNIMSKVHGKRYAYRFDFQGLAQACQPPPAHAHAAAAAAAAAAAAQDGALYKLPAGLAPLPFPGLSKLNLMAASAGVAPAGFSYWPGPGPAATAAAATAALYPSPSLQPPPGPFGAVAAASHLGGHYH
How it was run: (§1)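 Sequencing on an Illumina NextSeq500 followed washing, crosslinking with 0.1% formaldehyde, proximity ligation (BsaI/T4 ligase, 1 h, 37 °C) and PCR amplification of pools that had been incubated for 30 min at room temperature with 200 nmole of a random double-stranded 16-mer DNA library in Tris/NaCl/DTT/glycerol buffer. Each pool held DNA-barcoded human transcription factors, expressed in yeast as GST fusions and captured on glutathione beads, plus a tag-only sample. Binding signal is a hexamer's read frequency for a factor divided by its frequency in the tag-only sample.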

ETV5 = ETV5 (Homo sapiens, UniProt P41161 1-510); conditions: protein: recombinant; tags: N-terminal GST; dsDNA, one strand shown
How it was run: as §1

HSF1 = HSF1 (Homo sapiens, UniProt Q00613 1-529); conditions: protein: recombinant; tags: N-terminal GST; chain copies: 3; dsDNA, one strand shown
How it was run: as §1

SPIC = molecular target: T2, SPIC (Homo sapiens, UniProt Q8N5J4 1-248); conditions: protein: recombinant; tags: N-terminal GST; dsDNA, one strand shown
T2 sequence: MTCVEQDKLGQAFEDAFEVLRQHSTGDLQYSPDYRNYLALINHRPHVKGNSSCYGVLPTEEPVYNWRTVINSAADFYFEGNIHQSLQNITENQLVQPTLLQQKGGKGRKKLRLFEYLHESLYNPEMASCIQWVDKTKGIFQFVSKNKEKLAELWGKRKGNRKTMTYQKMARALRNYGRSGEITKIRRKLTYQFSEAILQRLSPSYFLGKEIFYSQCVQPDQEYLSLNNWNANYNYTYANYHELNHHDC
How it was run: as §1

ELF4 = ELF4 (Homo sapiens, UniProt Q99607 1-663); conditions: protein: recombinant; tags: N-terminal GST; dsDNA, one strand shown
How it was run: as §1

ELK4 = molecular target: T3, ELK4 (Homo sapiens, UniProt P28324-2 1-405); conditions: protein: recombinant; tags: N-terminal GST; dsDNA, one strand shown
T3 sequence: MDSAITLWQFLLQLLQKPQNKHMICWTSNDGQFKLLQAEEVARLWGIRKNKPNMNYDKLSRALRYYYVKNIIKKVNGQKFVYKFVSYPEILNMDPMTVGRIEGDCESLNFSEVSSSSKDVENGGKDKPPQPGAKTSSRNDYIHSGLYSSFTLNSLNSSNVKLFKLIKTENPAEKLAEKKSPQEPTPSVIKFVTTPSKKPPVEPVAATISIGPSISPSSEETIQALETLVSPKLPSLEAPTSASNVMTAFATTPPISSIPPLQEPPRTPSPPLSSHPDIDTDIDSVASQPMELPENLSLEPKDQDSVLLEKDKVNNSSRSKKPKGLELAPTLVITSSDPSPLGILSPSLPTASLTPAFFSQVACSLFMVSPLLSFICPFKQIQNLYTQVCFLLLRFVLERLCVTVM
How it was run: as §1

ETV2 = molecular target: T4, ETV2 (Homo sapiens, UniProt O00321 1-342); conditions: protein: recombinant; tags: N-terminal GST; dsDNA, one strand shown
T4 sequence: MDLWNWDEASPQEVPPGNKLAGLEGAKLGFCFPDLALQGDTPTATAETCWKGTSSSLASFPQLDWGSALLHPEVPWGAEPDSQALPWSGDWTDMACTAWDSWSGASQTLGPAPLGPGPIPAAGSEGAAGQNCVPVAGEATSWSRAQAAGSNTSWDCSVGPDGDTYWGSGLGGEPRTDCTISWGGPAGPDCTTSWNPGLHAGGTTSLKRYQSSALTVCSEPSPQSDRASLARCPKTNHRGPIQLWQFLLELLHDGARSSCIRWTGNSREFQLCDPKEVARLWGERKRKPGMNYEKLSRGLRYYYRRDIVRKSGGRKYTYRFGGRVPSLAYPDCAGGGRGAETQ
How it was run: as §1

ELF3 = molecular target: T5, ELF3 (Homo sapiens, UniProt P78545 1-371); conditions: protein: recombinant; tags: N-terminal GST; dsDNA, one strand shown
T5 sequence: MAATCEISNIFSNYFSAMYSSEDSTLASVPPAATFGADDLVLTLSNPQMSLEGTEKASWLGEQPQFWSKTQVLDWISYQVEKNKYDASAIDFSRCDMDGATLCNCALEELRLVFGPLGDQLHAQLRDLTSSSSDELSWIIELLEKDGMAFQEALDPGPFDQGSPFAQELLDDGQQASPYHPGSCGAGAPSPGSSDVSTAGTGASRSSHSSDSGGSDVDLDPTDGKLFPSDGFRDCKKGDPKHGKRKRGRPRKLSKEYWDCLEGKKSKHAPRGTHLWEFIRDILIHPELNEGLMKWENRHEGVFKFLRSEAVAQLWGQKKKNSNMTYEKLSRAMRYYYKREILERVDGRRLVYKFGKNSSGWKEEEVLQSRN
How it was run: as §1

CRX = CRX (Homo sapiens, UniProt O43186 1-299); conditions: protein: recombinant; tags: N-terminal GST; dsDNA, one strand shown
How it was run: as §1

ELF4, sequence (Q99607 whole entry): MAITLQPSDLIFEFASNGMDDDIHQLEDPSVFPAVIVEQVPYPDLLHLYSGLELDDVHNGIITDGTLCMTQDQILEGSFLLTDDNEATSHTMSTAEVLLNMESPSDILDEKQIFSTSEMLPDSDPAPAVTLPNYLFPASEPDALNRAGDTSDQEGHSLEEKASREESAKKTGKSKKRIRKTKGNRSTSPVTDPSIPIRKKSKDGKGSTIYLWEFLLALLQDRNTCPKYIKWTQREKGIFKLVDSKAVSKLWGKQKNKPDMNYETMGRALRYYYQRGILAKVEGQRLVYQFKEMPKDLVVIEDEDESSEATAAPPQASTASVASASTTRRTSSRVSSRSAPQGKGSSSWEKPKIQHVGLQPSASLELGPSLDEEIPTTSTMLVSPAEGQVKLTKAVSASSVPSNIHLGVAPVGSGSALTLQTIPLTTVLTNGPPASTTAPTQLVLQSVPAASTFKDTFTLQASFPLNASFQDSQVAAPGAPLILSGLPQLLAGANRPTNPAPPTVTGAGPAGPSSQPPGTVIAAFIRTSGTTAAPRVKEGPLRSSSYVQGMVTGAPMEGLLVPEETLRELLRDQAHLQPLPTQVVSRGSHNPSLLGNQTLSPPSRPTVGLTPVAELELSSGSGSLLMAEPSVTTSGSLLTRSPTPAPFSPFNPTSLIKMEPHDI
CRX, sequence (O43186 whole entry): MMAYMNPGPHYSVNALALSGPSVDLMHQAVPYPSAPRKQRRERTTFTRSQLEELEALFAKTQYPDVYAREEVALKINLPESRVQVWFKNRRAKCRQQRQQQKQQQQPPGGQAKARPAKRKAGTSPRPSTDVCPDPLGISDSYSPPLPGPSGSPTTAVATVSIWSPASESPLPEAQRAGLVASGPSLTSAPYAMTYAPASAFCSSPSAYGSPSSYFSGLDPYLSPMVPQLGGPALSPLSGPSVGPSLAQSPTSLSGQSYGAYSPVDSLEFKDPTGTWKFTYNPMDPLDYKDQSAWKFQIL
ETV5, sequence (P41161 whole entry): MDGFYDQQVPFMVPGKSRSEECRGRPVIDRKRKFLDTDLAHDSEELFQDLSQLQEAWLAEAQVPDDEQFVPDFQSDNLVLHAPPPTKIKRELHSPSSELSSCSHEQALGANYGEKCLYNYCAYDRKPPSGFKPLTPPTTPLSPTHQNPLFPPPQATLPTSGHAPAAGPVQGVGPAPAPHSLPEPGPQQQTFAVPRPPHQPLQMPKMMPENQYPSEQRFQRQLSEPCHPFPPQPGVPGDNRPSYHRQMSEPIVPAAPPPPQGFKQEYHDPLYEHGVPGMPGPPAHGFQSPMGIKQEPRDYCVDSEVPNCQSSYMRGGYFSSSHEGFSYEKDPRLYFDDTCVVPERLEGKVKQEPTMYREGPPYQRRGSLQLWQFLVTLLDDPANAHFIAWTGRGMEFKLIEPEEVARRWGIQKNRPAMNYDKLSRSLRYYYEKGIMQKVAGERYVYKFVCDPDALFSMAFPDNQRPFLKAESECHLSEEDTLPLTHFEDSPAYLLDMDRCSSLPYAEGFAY
HSF1, sequence (Q00613 whole entry): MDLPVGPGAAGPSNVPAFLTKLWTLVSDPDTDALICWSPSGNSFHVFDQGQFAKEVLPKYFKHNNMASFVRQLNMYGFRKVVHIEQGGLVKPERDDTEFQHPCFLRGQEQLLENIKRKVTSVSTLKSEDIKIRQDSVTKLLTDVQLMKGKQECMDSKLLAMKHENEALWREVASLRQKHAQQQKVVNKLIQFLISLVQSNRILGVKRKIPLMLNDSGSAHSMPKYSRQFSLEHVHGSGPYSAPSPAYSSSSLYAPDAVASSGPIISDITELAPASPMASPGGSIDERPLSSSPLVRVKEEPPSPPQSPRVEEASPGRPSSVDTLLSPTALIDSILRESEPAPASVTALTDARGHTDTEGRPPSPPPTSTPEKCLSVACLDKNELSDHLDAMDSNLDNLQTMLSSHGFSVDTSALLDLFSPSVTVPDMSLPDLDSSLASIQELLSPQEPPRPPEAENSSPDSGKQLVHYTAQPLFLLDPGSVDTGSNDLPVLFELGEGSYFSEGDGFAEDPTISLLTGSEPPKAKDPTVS

TTTGCT
binding signal (FEV): 1.16 fold enrichment (6-mer frequency, TF over GST control) | binding signal (ETV5): 1.2 fold enrichment (6-mer frequency, TF over GST control) | binding signal (HSF1): 1.47 fold enrichment (6-mer frequency, TF over GST control) | binding signal (SPIC): 1.22 fold enrichment (6-mer frequency, TF over GST control) | binding signal (ELF4): 1.27 fold enrichment (6-mer frequency, TF over GST control) | binding signal (ELK4): 1.36 fold enrichment (6-mer frequency, TF over GST control) | binding signal (ETV2): 1.39 fold enrichment (6-mer frequency, TF over GST control) | binding signal (ELF3): 1.33 fold enrichment (6-mer frequency, TF over GST control) | binding signal (CRX): 1.45 fold enrichment (6-mer frequency, TF over GST control)
